According to PubChem BioAssay:
Active and inactive are the calls of the source.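 Rule for the calls, unless noted: active = fluorescence slope after compound addition differing from the mean of all screened samples at 99.7% confidence, in either direction; inactive = the rest.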

Key:
[1] = inhibitors of TNFa-induced NFkB p65 translocation, primary screen, imaging, HUVEC, MLSMR starter and 10KST1 sets (AID 438;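 active = inhibition above 20% together with a positive visual image hit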;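 note: compound added about 3h40 before a 20 min TNFalpha stimulation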;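 for inhibition: signal is the nuclear over cytoplasmic p65 intensity ratio per well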); conditions: HUVEC TNFa-induced p65 nuclear translocation; cell count: measured here: nuclei count (cytotoxicity indicator), at 2.08 µM; inhibition: at 2 µM, stronger effect = higher value, 0% TNFa-plus-vehicle, 100% no-TNFa wells
[2] = inhibitors of mutant huntingtin aggregation, primary screen, imaging, exon1htt(103Q)mCFP cells, high-content imaging (AID 483;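 active = visual image review flags a hit and inhibition of aggregation exceeds 20%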;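 note: compound exposure lasted 3 days before fixation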;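 for nuclei count: percent of the per-plate median nuclei count of sample wells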); conditions: exon1htt(103Q)mCFP cell line, aggregate imaging, at 2 µM; inhibition of aggregation: stronger effect = higher value; nuclei count: measured here: cell count, toxicity
[3] = inhibitors of E-selectin induction by TNFa, primary screen, imaging, HUVEC, immunofluorescence, MLSMR starter and 10KST1 sets (AID 487;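 active = visually confirmed hit in the image check and inhibition above 20%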;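 for inhibition: signal is fraction of cell area covered by stained E-selectin grains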;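 for nuclei count: 100% = median nuclei count of all wells on the same plate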); conditions: HUVEC TNFalpha-induced E-selectin immunofluorescence imaging, at 2 µM; inhibition: stronger effect = higher value; nuclei count: measured here: cell number, toxicity
[4] = target: Voltage-gated potassium channel subunit beta-2 (Rattus norvegicus) (UniProt P62483); assay: KvBeta enzyme negative modulators, primary screen, biochemical, NADPH fluorescence (AID 622;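 active = fluorescence slope higher than the sample average by over 3 SD, cut at about -0.22 in these data, passing the limit was not always enough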;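 note: slope of raw intensity against log time taken from 70 to 1610 s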); conditions: recombinant KvBeta, 4-cyanobenzaldehyde reduction, at 10 µM, stronger effect = higher value
[5] = target: Voltage-gated potassium channel subunit beta-2 (Rattus norvegicus) (UniProt P62483); assay: KvBeta positive modulators, primary screen, biochemical, NADPH fluorescence (AID 623;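 active = NADPH fluorescence slope more negative than the mean of all samples by about 3 SD, 99.7% confidence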;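 note: fluorescence intensity change per second fitted from 20 to 320 s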); conditions: Recombinant KvBeta, NADPH fluorescence decrease slope, 10 min; at 10 µM; stronger effect = lower value
[6] = target: Alpha-2C adrenergic receptor (Homo sapiens) (UniProt P18825); assay: modulators of alpha2C/GIRK thallium flux, primary screen, cell-based, HEK293 alpha2C/GIRK1/2 (AID 624); conditions: thallium flux BTC fluorescence, at 10 µM, actives lie on both sides;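 note: slope of fluorescence ratio to pre-addition baseline per second over 15 to 24 s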
[7] = inhibitors of Sendai virus-induced IRF3 signaling, primary screen, TLR/RLR signaling modifier project, cell-based, Sendai virus stimulus, luciferase, 10K MLSCN set (AID 602276;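 active = inhibition at or above 50% at 10 µM; inactive = inhibition below 50%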;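 note: firefly luciferase from ISG56 promoter only with Renilla not read in this screen; 0% = Sendai virus plus DMSO and 100% = medium plus DMSO without virus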); conditions: HEK293 RL24 IRF3 luciferase reporter, at 10 µM, stronger effect = higher value
[8] = inhibitors of poly I:C-induced TLR3 signaling, primary screen, cell-based, poly I:C stimulus, luciferase, 10K MLSCN set (AID 602277;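 active = inhibition of the reporter signal at or above 50%; inactive = inhibition below 50%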); conditions: HEK293-TLR3 RL24 IRF3 luciferase reporter, at 10 µM, stronger effect = higher value

Chain of Voltage-gated potassium channel subunit beta-2 (Rattus norvegicus) (P62483 whole entry, looked up): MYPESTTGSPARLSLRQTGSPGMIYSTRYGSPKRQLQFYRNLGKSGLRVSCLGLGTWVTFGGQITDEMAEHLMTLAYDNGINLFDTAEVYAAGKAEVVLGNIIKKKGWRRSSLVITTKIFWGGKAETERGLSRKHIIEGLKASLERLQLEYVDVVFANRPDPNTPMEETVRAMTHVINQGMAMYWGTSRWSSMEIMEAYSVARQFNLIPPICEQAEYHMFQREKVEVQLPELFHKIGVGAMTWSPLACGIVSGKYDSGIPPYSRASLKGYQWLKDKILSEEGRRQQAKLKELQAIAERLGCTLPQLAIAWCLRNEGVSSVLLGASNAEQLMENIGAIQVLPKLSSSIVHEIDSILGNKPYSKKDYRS
Chain of Alpha-2C adrenergic receptor (Homo sapiens) (P18825 whole entry, looked up): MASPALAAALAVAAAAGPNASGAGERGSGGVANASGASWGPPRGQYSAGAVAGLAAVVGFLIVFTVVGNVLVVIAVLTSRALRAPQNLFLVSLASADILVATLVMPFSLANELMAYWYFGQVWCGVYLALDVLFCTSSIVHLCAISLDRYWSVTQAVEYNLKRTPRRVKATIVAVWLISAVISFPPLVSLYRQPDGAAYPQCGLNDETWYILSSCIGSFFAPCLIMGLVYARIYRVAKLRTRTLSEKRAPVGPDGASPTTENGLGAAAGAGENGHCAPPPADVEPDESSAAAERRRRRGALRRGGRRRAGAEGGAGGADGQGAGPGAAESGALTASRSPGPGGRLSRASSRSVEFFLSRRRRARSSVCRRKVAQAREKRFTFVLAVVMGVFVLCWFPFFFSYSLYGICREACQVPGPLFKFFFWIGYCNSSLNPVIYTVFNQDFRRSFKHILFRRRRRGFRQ

SMILES	cell count [1]	inhibition [1]	inhibition of aggregation [2]	nuclei count [2] [%]	inhibition [3]	nuclei count [3] [%]	fluorescence slope [4]	NADPH fluorescence slope [5]	slope [6]	inhibition [7]	inhibition [8]
COc1cccc(C(=O)OCn2nnc3ccccc3c2=O)c1	592	-5.6% (inactive)	16.9% (inactive)	89.6	-14.7% (inactive)	119	-0.616 (inactive)	4.3e-05 (inactive)	0.00615 (inactive)	17.1% (inactive)	31.3% (inactive)
COc1cc(C(=O)OC(C)CN2CCCC2)cc(OC)c1OC (stereo not drawn)	286	2.9% (inactive)	-4.1% (inactive)	101	30.9% (inactive)	101	-0.324 (inactive)	-5.1e-05 (inactive)	0.00369 (inactive)	5.11% (inactive)	11.1% (inactive)
O=C(COc1ccc(S(=O)(=O)NC2CCCCC2)cc1Cl)NCC1CCCO1 (stereo not drawn)	310	-13.4% (inactive)	-14.2% (inactive)	124	-111% (inactive)	95.6	-0.415 (inactive)	-1.9e-05 (inactive)	0.00646 (inactive)	3.07% (inactive)	9.97% (inactive)
CCN1CCCC1CN=Cc1c(O)n(-c2ccccc2)c(=O)c2ccccc12 (stereo not drawn)	609	-0.3% (inactive)	-8.1% (inactive)	109	-12.1% (inactive)	97.6	-0.598 (inactive)	-2e-05 (inactive)	0.00513 (inactive)	-6.81% (inactive)	16.9% (inactive)
CC1(C)Cc2cccc(OCC(=O)O)c2O1	635	-2.7% (inactive)	-1% (inactive)	100	-111% (inactive)	108	-0.423 (inactive)	-2.7e-05 (inactive)	0.00676 (inactive)	11.4% (inactive)	17.1% (inactive)
Cc1cc(C)nc(/N=C2\NC(=O)CC(C(=O)O)N2c2ccc(Cl)cc2)n1 (stereo not drawn)	639	-9.7% (inactive)	0.5% (inactive)	101	-44.1% (inactive)	107	-0.552 (inactive)	-2.8e-05 (inactive)	0.00735 (inactive)	11.6% (inactive)	34.3% (inactive)
CC(C)n1nc(C(=O)Nc2nc3ccc(S(C)(=O)=O)cc3s2)c2ccccc2c1=O	452	-6.8% (inactive)	-5.5% (inactive)	35.2	-52.1% (inactive)	117	-0.265 (inactive)	-2.5e-05 (inactive)	0.00538 (inactive)	18.5% (inactive)	29.9% (inactive)
COc1cccc(C2CC(c3c(Cl)cccc3Cl)n3nc(N)nc3N2)c1 (stereo not drawn)	568	13.8% (inactive)	-23.3% (inactive)	75.1	25.6% (inactive)	92.1	-0.504 (inactive)	-1.9e-05 (inactive)	0.00695 (inactive)	22.2% (inactive)	23.9% (inactive)
CC(C)(C)SCCNC(=O)CSc1ccccc1	636	-11% (inactive)	8.5% (inactive)	93	-42.9% (inactive)	78.7	-0.586 (inactive)	-2.1e-05 (inactive)	0.00555 (inactive)	-20.5% (inactive)	-23.4% (inactive)
Cc1c(C(=O)N2CCCC2)sc(NC(=O)c2cccs2)c1C#N	706	17.1% (inactive)	10.4% (inactive)	86.7	-67.6% (inactive)	130	-0.504 (inactive)	-8.5e-06 (inactive)	0.00564 (inactive)	14.8% (inactive)	12.4% (inactive)
CCc1c(C)nc2ncnn2c1NCCc1ccc(OC)c(OC)c1	447	-1.6% (inactive)	-8% (inactive)	95.4	7.1% (inactive)	97.7	-0.323 (inactive)	-7.8e-05 (inactive)	0.00477 (inactive)	8.69% (inactive)	-1.81% (inactive)
COc1ccc(-c2nnc(-c3cccs3)o2)cc1OC	384	-0.2% (inactive)	6.2% (inactive)	99	67.8% (active)	94.7	-0.343 (inactive)	3e-05 (inactive)	0.00689 (inactive)	-76.7% (inactive)	-170% (inactive)
O=C(Nc1ncc(Cc2ccccc2)s1)C1CCCO1 (stereo not drawn)	455	-3.3% (inactive)	11% (inactive)	109	-1.5% (inactive)	96.3	-0.563 (inactive)	-1.3e-05 (inactive)	0.00728 (inactive)	-58.5% (inactive)	-150% (inactive)
CCN1C(=O)Cc2cc(S(=O)(=O)N3CCOCC3)ccc21	675	-2.9% (inactive)	-11.1% (inactive)	121	-38.7% (inactive)	98.4	-0.435 (inactive)	2.6e-05 (inactive)	0.00585 (inactive)	2.07% (inactive)	-4.25% (inactive)
COCCCN(C)C1CCN(C(=O)Nc2ccc(F)cc2)CC1	610	-1.3% (inactive)	-8.7% (inactive)	108	-49.7% (inactive)	102	-0.582 (inactive)	-1.9e-06 (inactive)	0.00654 (inactive)	11% (inactive)	36.9% (inactive)
CCOC(=O)c1ccc(NS(=O)(=O)c2cccc3nsnc23)cc1	387	-6.2% (inactive)	18.9% (inactive)	83.1	-63.9% (inactive)	104	-0.409 (inactive)	4.3e-05 (inactive)	0.00792 (inactive)	-5.26% (inactive)	0.648% (inactive)
Cc1cccc(N2C(=O)CC(Sc3nc(C)c4c(n3)CCCC4)C2=O)c1 (stereo not drawn)	603	3.4% (inactive)	-4.5% (inactive)	105	2% (inactive)	104	-0.592 (inactive)	-2.5e-05 (inactive)	0.00308 (inactive)	-11.6% (inactive)	-8.43% (inactive)
COC(=O)C(C)Sc1nnc2n(-c3cccc(C)c3)c(=O)c3c4c(sc3n12)CCCC4 (stereo not drawn)	660	9.4% (inactive)	7.6% (inactive)	101	-1.2% (inactive)	120	-0.58 (inactive)	-3.5e-06 (inactive)	0.00585 (inactive)	-16% (inactive)	-7.85% (inactive)
CCOc1ccc(-c2nc(C#N)c(N3CCCCCC3)o2)cc1	759	6% (inactive)	11.5% (inactive)	110	-122% (inactive)	114	-0.579 (inactive)	-1.9e-05 (inactive)	0.0066 (inactive)	-2.19% (inactive)	4.25% (inactive)
CCCS(=O)(=O)N1CCN(C(=O)c2cccnc2)CC1	374	5.5% (inactive)	-5.9% (inactive)	98.3	18.3% (inactive)	114	-0.431 (inactive)	-6.9e-05 (inactive)	0.0059 (inactive)	8.38% (inactive)	19.6% (inactive)
CCOc1ccc(NC(=O)C2CC(=O)N(C(C)C)C2)cc1 (stereo not drawn)	346	-0.5% (inactive)	11.8% (inactive)	91.8	-32.2% (inactive)	96.8	-0.623 (inactive)	4.4e-05 (inactive)	0.00445 (inactive)	11% (inactive)	12.4% (inactive)
CCCCSc1nnc([C@H](C)NC(=O)OC(C)(C)C)o1	345	0.2% (inactive)	-2.7% (inactive)	104	-34.4% (inactive)	112	-0.266 (inactive)	-2.9e-05 (inactive)	0.00436 (inactive)	11.6% (inactive)	14.8% (inactive)
Cc1ccc2cc(CCNC(=O)C(C)C)c(=O)[nH]c2c1C	640	1.9% (inactive)	8.6% (inactive)	57.4	-60.4% (inactive)	125	-0.57 (inactive)	-2.3e-05 (inactive)	0.00565 (inactive)	-6.46% (inactive)	-5.17% (inactive)
Cc1noc(C)c1CSc1nnc2n(-c3ccccc3)c(=O)c3ccccc3n12	342	-4% (inactive)	12.7% (inactive)	85.8	-27.6% (inactive)	89.5	-0.411 (inactive)	-1e-05 (inactive)	0.00571 (inactive)	7.36% (inactive)	20.9% (inactive)
COc1cccc(N(C(C)=O)c2nc(C)cc(C)c2C#N)c1	278	13.4% (inactive)	-28.3% (inactive)	113	-47.7% (inactive)	102	-0.557 (inactive)	-1.8e-05 (inactive)	0.00529 (inactive)	17.6% (inactive)	28.7% (inactive)
O=C(OCn1nnc2ccccc2c1=O)C1CCN(S(=O)(=O)c2cccs2)CC1	479	8.9% (inactive)	-8.9% (inactive)	103	13.8% (inactive)	105	-0.356 (inactive)	9.4e-06 (inactive)	0.00571 (inactive)	-1.19% (inactive)	2% (inactive)
COCCNC(=O)C(c1ccncc1)N(C(=O)Cn1nnc2ccccc21)c1ccc(OC)cc1 (stereo not drawn)	679	8.2% (inactive)	-3.2% (inactive)	100	8.4% (inactive)	99.8	-0.481 (inactive)	-4.3e-05 (inactive)	0.00706 (inactive)	-0.74% (inactive)	25.1% (inactive)
CC(=O)NS(=O)(=O)c1ccc(NC(=O)c2ccccc2F)cc1	515	-3.9% (inactive)	23.5% (inactive)	90.4	31.9% (inactive)	90.8	-0.383 (inactive)	-3.8e-05 (inactive)	0.00586 (inactive)	6.18% (inactive)	8.62% (inactive)
